Experimental data as given in PubChem BioAssay (EPA / NIEHS).
Inconclusive results are not listed. The source made the active and inactive calls. The calls were made as follows: active = hit-call score of the fitted dose curve at least 0.9, where 1 is the maximum; inconclusive = response in the unintended direction; inactive = score below 0.9.

Columns and labels:
[1] = molecular target: Androgen Receptor/SRC-1 Co-activator, AR (gene 367) (UniProt P10275); experiment: OT_AR_ARSRC1_0480: Odyssey Thera (OT) 8-hour HEK293T Protein-Complementation Assay for Androgen Receptor/SRC-1 Co-activator (AID 2283354);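 also: hits raise the complementation signal above DMSO so AC50 marks enhancers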
Sequence of Androgen Receptor/SRC-1 Co-activator, AR (gene 367) (P10275 whole entry, looked up, the tested form may be a part): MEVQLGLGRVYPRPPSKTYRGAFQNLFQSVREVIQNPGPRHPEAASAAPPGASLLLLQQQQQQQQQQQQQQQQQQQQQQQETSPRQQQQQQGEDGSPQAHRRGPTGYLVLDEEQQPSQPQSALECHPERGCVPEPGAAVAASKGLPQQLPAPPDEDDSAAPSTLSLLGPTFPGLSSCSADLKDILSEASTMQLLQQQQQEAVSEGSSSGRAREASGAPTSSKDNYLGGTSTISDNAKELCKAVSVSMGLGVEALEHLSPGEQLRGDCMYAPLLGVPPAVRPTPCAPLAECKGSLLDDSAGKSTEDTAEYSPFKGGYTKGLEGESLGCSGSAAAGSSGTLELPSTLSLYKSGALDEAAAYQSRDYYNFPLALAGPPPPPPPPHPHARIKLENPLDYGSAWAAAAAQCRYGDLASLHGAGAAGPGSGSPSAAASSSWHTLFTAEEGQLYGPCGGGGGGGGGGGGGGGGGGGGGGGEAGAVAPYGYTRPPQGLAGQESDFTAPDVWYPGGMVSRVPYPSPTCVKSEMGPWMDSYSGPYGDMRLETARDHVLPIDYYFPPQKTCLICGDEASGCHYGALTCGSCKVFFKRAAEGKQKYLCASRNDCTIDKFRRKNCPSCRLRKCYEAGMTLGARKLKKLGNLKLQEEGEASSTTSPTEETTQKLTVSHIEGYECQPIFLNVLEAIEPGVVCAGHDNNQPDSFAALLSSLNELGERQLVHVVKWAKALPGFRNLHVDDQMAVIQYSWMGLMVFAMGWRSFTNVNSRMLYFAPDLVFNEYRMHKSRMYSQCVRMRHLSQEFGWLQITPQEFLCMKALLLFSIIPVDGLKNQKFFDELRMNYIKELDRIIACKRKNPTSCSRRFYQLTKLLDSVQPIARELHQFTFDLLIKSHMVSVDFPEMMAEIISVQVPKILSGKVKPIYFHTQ
Procedure, shortened: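 HEK293T cells stably expressing AR and SRC-1 fused to Venus YFP fragments, imaged 8 h after dosing. Complementation fluorescence scored as nuclear/cytoplasmic ratio at 488 nm in at least 400 cells per image; gain fitted versus DMSO.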

PGR (gene 5241) = PGR (gene 5241) (UniProt P06401); experiment: NVS_NR_hPR: NovaScreen (NVS) Nuclear Receptor Binding Assay for human Progestron Receptor (PR) (AID 2283360);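 also: active means loss of bound radioligand signal versus DMSO baseline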
Procedure, shortened: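 Radioligand competition binding on receptor extracted from T47D cells, read by scintillation counting 18 h after dosing. Loss of signal versus DMSO; primary screen in duplicate at 25 uM, actives followed in concentration series.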

[2] = molecular target: Peroxisome proliferator-activated receptor gamma (Homo sapiens) (UniProt P37231); experiment: NVS_NR_hPPARg: NovaScreen (NVS) Nuclear Receptor Binding Assay for human Peroxisome Proliferator-activated Receptor gamma (PPARg) (AID 2283370)
Sequence of Peroxisome proliferator-activated receptor gamma (Homo sapiens) (P37231 whole entry, looked up): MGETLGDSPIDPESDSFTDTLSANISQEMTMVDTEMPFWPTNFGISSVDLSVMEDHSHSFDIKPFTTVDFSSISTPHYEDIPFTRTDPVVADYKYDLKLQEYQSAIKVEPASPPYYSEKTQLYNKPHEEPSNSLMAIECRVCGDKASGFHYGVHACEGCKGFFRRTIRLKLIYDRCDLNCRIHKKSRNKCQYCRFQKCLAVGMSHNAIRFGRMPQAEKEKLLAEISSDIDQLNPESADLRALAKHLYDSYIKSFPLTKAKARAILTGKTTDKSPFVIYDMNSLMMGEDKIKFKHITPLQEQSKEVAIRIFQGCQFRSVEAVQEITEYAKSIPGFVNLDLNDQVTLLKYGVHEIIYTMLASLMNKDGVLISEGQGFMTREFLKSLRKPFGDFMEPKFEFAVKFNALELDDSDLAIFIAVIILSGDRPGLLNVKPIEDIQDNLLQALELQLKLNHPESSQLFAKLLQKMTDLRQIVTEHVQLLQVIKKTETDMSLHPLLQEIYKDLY
Procedure, shortened: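 Fluorescence polarization readout of ligand binding to extracted human PPARg, measured at 2 h. Duplicate single-point screen at 25 uM, then concentration-series retesting; activity defined as signal loss versus DMSO.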

[3] = molecular target: Estrogen receptor (Homo sapiens) + Estrogen receptor beta (Homo sapiens) (UniProt P03372+Q92731); experiment: OT_ER_ERaERb_1440: Odyssey Thera (OT) 24-hour HEK293T Protein-Complementation Assay for Estrogen Receptor-alpha/-beta Homodimer (AID 2283356);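 also: heteromer of ER alpha and ER beta binding domains; hits raise reporter fluorescence and both agonists and antagonists give an increase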
Sequence of Estrogen receptor (Homo sapiens) + Estrogen receptor beta (Homo sapiens) (P03372 whole entry, looked up, the tested form may be a part): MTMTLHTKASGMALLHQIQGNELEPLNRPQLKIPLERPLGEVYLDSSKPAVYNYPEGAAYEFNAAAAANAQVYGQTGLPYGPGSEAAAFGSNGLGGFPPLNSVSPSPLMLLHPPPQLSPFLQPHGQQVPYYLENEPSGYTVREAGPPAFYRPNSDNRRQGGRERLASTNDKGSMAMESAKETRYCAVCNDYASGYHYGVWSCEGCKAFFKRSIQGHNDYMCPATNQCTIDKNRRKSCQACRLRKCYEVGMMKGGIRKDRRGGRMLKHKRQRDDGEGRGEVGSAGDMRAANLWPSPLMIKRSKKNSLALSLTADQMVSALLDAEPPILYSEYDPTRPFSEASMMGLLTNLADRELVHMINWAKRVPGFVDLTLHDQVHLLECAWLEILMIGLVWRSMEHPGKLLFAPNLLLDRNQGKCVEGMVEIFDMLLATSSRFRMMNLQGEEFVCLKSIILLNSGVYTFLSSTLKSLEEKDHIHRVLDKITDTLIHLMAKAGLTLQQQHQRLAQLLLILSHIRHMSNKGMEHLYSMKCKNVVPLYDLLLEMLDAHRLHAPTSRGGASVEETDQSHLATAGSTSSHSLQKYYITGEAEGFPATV
Sequence of Estrogen receptor (Homo sapiens) + Estrogen receptor beta (Homo sapiens) (Q92731 whole entry, looked up, the tested form may be a part): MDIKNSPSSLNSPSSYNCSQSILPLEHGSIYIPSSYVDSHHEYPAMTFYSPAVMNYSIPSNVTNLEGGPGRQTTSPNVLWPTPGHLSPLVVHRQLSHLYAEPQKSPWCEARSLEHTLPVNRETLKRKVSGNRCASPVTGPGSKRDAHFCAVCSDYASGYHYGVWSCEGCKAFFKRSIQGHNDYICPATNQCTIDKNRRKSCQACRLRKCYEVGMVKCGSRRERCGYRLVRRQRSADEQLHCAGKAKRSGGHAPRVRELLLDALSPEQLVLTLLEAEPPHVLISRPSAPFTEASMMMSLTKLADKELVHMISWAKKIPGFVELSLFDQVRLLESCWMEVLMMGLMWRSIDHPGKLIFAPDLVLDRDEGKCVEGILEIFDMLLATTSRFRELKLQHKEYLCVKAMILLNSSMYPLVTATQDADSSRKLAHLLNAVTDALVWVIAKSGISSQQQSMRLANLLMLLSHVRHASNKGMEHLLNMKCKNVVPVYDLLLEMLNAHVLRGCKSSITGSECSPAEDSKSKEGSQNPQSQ
Procedure, shortened: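 Fragment complementation between ER alpha (310-547) and ER beta (263-489) ligand-binding domains in HEK293T cells; signal read 24 h post-dosing by laser scanning cytometer. Gain of fluorescence relative to DMSO fitted.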

[4] = molecular target: Estrogen receptor beta (Homo sapiens) (UniProt Q92731); experiment: OT_ER_ERbERb_0480: Odyssey Thera (OT) 8-hour HEK293T Protein-Complementation Assay for Estrogen Receptor-beta/-beta Homodimer (AID 2283357);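 also: active means signal gain over DMSO baseline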
Sequence of Estrogen receptor beta (Homo sapiens) (Q92731 whole entry, looked up, the tested form may be a part): as above
Procedure, shortened: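 Fluorescence intensity, nuclear for agonists and nuclear plus cytoplasmic for antagonists, was quantified by laser scanning cytometry versus vehicle after 8 h treatment. The cells were HEK293T stably carrying ER beta LBD fragment-complementation partners.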

[5] = molecular target: human Peroxisome Proliferator-activated Receptor alpha (PPARa), PPARA (gene 5465) (UniProt Q07869); experiment: NVS_NR_hPPARa: NovaScreen (NVS) Nuclear Receptor Binding Assay for human Peroxisome Proliferator-activated Receptor alpha (PPARa) (AID 2283359);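 also: activity means loss of TR-FRET signal versus DMSO baseline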
Sequence of human Peroxisome Proliferator-activated Receptor alpha (PPARa), PPARA (gene 5465) (Q07869 whole entry, looked up): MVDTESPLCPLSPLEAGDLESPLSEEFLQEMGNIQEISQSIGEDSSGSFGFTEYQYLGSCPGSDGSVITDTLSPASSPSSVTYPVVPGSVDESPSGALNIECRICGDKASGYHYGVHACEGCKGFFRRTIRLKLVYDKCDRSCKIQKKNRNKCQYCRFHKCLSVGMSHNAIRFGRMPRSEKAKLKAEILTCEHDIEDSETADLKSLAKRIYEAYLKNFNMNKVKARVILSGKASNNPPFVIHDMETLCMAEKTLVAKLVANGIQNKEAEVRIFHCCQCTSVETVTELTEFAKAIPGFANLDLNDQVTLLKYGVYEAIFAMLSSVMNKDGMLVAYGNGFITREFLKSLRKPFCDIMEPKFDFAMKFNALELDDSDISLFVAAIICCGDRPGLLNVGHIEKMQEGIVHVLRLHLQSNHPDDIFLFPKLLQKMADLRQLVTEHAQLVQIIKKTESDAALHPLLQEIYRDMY
Procedure, shortened: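 Cell-free TR-FRET binding assay with extracted PPARα protein, read 1 h after dosing. Primary screen in duplicate at 25 uM, with actives retested in concentration series. Loss of signal versus DMSO.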

[6] = molecular target: rat Mineralocorticoid Receptor (MR), Nr3c2 (gene 25672) (UniProt P22199); experiment: NVS_NR_rMR: NovaScreen (NVS) Nuclear Receptor Binding Assay for rat Mineralocorticoid Receptor (MR) (AID 2283355)
Procedure, shortened: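 Cell-free radioligand binding to mineralocorticoid receptor from adrenalectomized rat brain supernatant, scintillation counting after 24 h. Primary screen in duplicate at 25 uM; actives retested in concentration series. Loss of specific binding versus DMSO.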

[7] = molecular target: human Dopamine Transporter (DAT), SLC6A3 (gene 6531) (UniProt Q01959); experiment: NVS_TR_hDAT: NovaScreen (NVS) Transporter Assay for human Dopamine Transporter (DAT) (AID 2283374);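 also: activity means loss of bound radioligand signal relative to DMSO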
Procedure, shortened: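 Cell-free radioligand displacement binding at human DAT, 1 h after dosing, with filtration and scintillation counting. Primary screen in duplicate at 25 uM, actives then in concentration series. Loss of bound signal versus DMSO scored.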

[8] = molecular target: human Norepinephrine Transporter (NET), SLC6A2 (gene 6530) (UniProt P23975); experiment: NVS_TR_hNET: NovaScreen (NVS) Transporter Assay for human Norepinephrine Transporter (NET) (AID 2283377);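 as to AC50: displacement of radioligand from human NET seen as loss of scintillation signal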
Sequence of human Norepinephrine Transporter (NET), SLC6A2 (gene 6530) (P23975 whole entry, looked up): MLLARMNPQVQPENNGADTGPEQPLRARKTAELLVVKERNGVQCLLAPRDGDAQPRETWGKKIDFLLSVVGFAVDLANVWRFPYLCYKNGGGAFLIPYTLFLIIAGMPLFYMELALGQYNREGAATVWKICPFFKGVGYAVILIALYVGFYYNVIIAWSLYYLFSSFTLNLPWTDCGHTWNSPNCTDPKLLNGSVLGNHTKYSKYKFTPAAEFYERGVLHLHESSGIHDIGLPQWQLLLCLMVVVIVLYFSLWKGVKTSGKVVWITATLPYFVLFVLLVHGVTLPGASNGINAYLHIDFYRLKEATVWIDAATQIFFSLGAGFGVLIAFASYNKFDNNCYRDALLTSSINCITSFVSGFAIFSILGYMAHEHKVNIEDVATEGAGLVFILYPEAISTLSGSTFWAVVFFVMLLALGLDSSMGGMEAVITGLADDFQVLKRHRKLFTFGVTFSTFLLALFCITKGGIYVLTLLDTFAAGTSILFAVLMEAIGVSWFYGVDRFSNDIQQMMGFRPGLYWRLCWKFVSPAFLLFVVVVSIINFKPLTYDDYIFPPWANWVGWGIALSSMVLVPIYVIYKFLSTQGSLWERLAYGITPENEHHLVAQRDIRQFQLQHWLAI
Procedure, shortened: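 Cell-free radioligand binding using CHO-derived membrane protein expressing human NET, read by filter scintillation counting 1 h after dosing; loss of signal vs DMSO. Initial duplicate screen at 25 uM, actives retested in concentration series.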

[9] = molecular target: Glucocorticoid receptor (Homo sapiens) (UniProt P04150); experiment: NVS_NR_hGR: NovaScreen (NVS) Nuclear Receptor Binding Assay for human Glucocorticoid Receptor (GR) (AID 2283363);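 as to AC50: activity is loss of specific radioligand binding signal relative to DMSO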
Sequence of Glucocorticoid receptor (Homo sapiens) (P04150 whole entry, looked up): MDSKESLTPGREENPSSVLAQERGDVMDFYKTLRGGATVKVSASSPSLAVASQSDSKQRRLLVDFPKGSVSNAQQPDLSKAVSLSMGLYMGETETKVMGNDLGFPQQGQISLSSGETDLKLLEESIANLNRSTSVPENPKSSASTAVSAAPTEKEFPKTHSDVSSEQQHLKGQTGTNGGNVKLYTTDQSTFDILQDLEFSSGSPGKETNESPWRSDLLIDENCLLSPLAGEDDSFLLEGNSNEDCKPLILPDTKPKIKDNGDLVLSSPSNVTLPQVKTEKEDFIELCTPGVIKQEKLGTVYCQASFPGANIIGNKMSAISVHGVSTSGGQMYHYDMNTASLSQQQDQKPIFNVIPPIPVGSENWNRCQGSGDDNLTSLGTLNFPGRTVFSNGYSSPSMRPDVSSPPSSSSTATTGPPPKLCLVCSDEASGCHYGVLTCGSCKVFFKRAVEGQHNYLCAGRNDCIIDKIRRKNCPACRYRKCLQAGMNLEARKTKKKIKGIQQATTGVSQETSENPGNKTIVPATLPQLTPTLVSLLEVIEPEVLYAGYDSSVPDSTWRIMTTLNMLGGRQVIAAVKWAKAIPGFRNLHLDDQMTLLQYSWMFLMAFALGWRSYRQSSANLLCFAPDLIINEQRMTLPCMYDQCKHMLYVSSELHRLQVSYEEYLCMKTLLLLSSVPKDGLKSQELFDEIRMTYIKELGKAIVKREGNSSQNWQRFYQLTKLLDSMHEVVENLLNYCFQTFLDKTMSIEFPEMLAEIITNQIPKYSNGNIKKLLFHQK
Procedure, shortened: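 Cell-free radioligand displacement assay on extracted human GR, read 16 h after dosing by filter-based scintillation counting. Screened in duplicate at 25 uM, then concentration series for actives; loss of signal versus DMSO baseline.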

[10] = tested on: guinea pig Dopamine Transporter (DAT), gene 100714898; experiment: NVS_TR_gDAT: NovaScreen (NVS) Transporter Assay for guinea pig Dopamine Transporter (DAT) (AID 2283369);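 also: active compounds lower bound radioligand signal relative to DMSO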
Procedure, shortened: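 Radioligand displacement on membranes from guinea pig striatum, 2 h exposure, bound label counted by filtration and scintillation. Tested at 25 uM in duplicate, then actives in concentration series to 50 uM; DMSO as negative control.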

[11] = molecular target: guinea pig Sigma Receptor, Non-selective Binding, SIGMAR1 (gene 100135589) (UniProt Q60492); experiment: NVS_OR_gSIGMA_NonSelective: NovaScreen (NVS) Nuclear Receptor Binding Assay for guinea pig Sigma Receptor, Non-selective Binding (AID 2283367)
Sequence of guinea pig Sigma Receptor, Non-selective Binding, SIGMAR1 (gene 100135589) (Q60492 whole entry, looked up): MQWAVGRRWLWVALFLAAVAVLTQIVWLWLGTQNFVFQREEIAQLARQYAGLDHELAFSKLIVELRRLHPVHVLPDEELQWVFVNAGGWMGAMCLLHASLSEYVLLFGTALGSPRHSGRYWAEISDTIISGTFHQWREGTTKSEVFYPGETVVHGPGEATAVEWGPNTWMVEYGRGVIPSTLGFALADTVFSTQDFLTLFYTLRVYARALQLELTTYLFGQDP
Procedure, shortened: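 Radioligand displacement on guinea pig brain membranes, read by filter-based scintillation counting 1 h after dosing. Loss of signal versus DMSO; initial duplicate single-point screen at 25 uM, actives followed in concentration series.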

[12] = molecular target: Retinoic acid receptor alpha (Homo sapiens) (UniProt P10276); experiment: NVS_NR_hRAR_Antagonist: NovaScreen (NVS) Nuclear Receptor Binding Assay for human Retinoic Acid Alpha Receptor Antagonism (RAR) (AID 2283358)
Procedure, shortened: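 Cell-free TR-FRET binding assay with extracted human RARalpha in antagonist mode, read 2 h after dosing. Loss of signal was fitted relative to DMSO; the primary screen used 25 uM in duplicate, with concentration series on follow-up.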

[13] = molecular target: human Serotonin Transporter (SERT), SLC6A4 (gene 6532) (UniProt P31645); experiment: NVS_TR_hSERT: NovaScreen (NVS) Transporter Assay for human Serotonin Transporter (SERT) (AID 2283372)
Procedure, shortened: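 Radioligand binding to native SERT in human platelet membranes, read by filter-based scintillation counting 1 h after dosing. Primary screen in duplicate at 25 uM; actives followed up in concentration series; loss of signal versus DMSO baseline.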

[14] = molecular target: human Thyroid Receptor Alpha (TRa), THRA (gene 7067) (UniProt P10827); experiment: NVS_NR_hTRa_Antagonist: NovaScreen (NVS) Nuclear Receptor Binding Assay for human Thyroid Receptor Alpha Antagonism (TRa) (AID 2283362);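 also: activity is loss of signal relative to DMSO baseline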
Procedure, shortened: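 Actives from a duplicate 25 uM single-point screen were retested in concentration series. The cell-free antagonist-format binding assay was read by AlphaLISA chemiluminescence at 1 h, scored as signal loss relative to DMSO.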

[15] = molecular target: Retinoic acid receptor alpha (Homo sapiens) (UniProt P10276); experiment: NVS_NR_hRARa_Agonist: NovaScreen (NVS) Nuclear Receptor Binding Assay for human Retinoic Acid Alpha Receptor Agonism (RAR) (AID 2283361)
Procedure, shortened: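 Cell-free TR-FRET binding readout with extracted receptor protein, read 2 hours after dosing; gain-of-signal fitted relative to DMSO. Screened in duplicate at 25 uM, actives then run in concentration-response.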

Structure (SMILES): CN[C@H]1CC[C@@H](c2ccc(Cl)c(Cl)c2)c2ccc(S(N)(=O)=O)cc21
- AC50 [1]: 19.9 µM (active)
- outcome (PGR (gene 5241)): inactive
- outcome [2]: inactive

Structure (SMILES): O=c1c(O)c(-c2ccc(O)c(O)c2)oc2cc(O)cc(O)c12
- AC50 [3]: 24.8 µM (active)
- AC50 [4]: 2.32 µM (active)
- outcome [5]: inactive
- AC50 [2]: 33.1 µM (active)

Structure (SMILES): O=c1[nH]cc(F)c(=O)[nH]1
- outcome [6]: inactive
- outcome [3]: inactive
- outcome [4]: inactive

Structure (SMILES): Cc1ccc(C)c(O)c1C
- outcome [1]: inactive
- AC50 [7]: 10.3 µM (active)

Structure (SMILES): CCCCCCCCCCO
- outcome [3]: inactive
- outcome [4]: inactive
- outcome [5]: inactive

Structure (SMILES): Cc1ccc(C)c(C)c1
- outcome [1]: inactive
- outcome [3]: inactive
- outcome [4]: inactive

Structure (SMILES): C[Si]1(C)O[Si](C)(C)O[Si](C)(C)O[Si](C)(C)O1
- outcome [3]: inactive
- outcome [4]: inactive

Structure (SMILES): Cc1cccc(Nc2cc(Cl)nc(SCC(=O)O)n2)c1C
- outcome [1]: inactive
- outcome [3]: inactive
- outcome [4]: inactive
- outcome [8]: inactive

Structure (SMILES): NCC1(Cc2noc(=O)[nH]2)CCCCC1
- outcome [3]: inactive
- outcome [4]: inactive

Structure (SMILES): COc1ccc(S(=O)(=O)N2C(=O)[C@@](c3ccccc3OC)(N3C[C@H](O)C[C@H]3C(=O)N(C)C)c3cc(Cl)ccc32)c(OC)c1
- AC50 [1]: 27.2 µM (active)
- AC50 [9]: 5.95 µM (active)
- AC50 [10]: 25 µM (active)
- outcome [2]: inactive
- outcome [7]: inactive
- AC50 [8]: 41.6 µM (active)

Structure (SMILES): CC(C)(C)c1cc(O)c(C(C)(C)C)cc1O
- outcome [1]: inactive
- outcome [3]: inactive
- outcome [4]: inactive
- AC50 [11]: 5.75 µM (active)
- outcome [8]: inactive

Structure (SMILES): Clc1cc(Cl)c(Cl)cc1Cl
- outcome [3]: inactive
- outcome [4]: inactive

Structure (SMILES): O=C(O)CCCCC(=O)O
- outcome [3]: inactive
- outcome [4]: inactive

Structure (SMILES): COc1ccc(C)cc1N
- outcome [1]: inactive
- outcome [12]: inactive

Structure (SMILES): CCOC(=O)CCC(=O)OCC
- AC50 [6]: 25 µM (active)
- outcome [3]: inactive
- outcome [4]: inactive
- outcome [9]: inactive
- AC50 [10]: 6.93 µM (active)
- outcome [13]: inactive
- outcome [7]: inactive

Structure (SMILES): Cc1ccc(C(C)C)c(O)c1
- outcome [3]: inactive
- AC50 [4]: 33.9 µM (active)
- outcome [5]: inactive
- outcome [11]: inactive
- outcome [10]: inactive

Structure (SMILES): CCOC(=O)C(C)(C)Oc1ccc(Cl)cc1
- outcome [3]: inactive
- outcome [4]: inactive
- outcome (PGR (gene 5241)): inactive
- outcome [14]: inactive
- outcome [9]: inactive
- outcome [2]: inactive
- outcome [7]: inactive

Structure (SMILES): CC1=C(/C=C/C(C)=C/C=C/C(C)=C/CO)C(C)(C)CCC1
- outcome [3]: inactive
- outcome [4]: inactive
- outcome [12]: inactive
- outcome [5]: inactive
- outcome [15]: inactive
- outcome [2]: inactive
- outcome [8]: inactive

Structure (SMILES): Cc1ccccc1Cl
- outcome [1]: inactive
- AC50 [11]: 15.7 µM (active)
